# Test results as given in PubChem BioAssay (NCATS).
# Inconclusive results are not listed. Where a call stands in place of a potency, no number is given. Values without a mark were called inactive. Activity calls are given as the source filed them. Calls come from the whole dose curve; as a rule, active = well fitted curve in the direction sought with a large enough effect; inconclusive = small, poorly fitted or top-dose-only effect, or another doubt; inactive = no such curve, though single readings can be large; an effect the other way counts as inactive or inconclusive.
# Legend:
# [1] = qHTS of pediatric cancer cell lines to identify multiple opportunities for drug repurposing: Primary screen for SJ-GBM2 cells (AID 1347091)
# In short: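 Eight- or eleven-point concentration series, 48 h treatment at 37 degrees C in growth media; readout CellTiter-Glo luminescence. Potency and efficacy were taken from the concentration-response curves.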
# [2] = qHTS of pediatric cancer cell lines to identify multiple opportunities for drug repurposing: Primary screen for A673 cells (AID 1347092); note: nearly all actives have a fitted effect of over 45% in size
# In short: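 Cells are plated, rested 5 h, dosed by pintool, incubated 48 h, then lysed with CellTiter-Glo and read by luminescence. DMSO is the neutral control; bortezomib at 2.3 uM final is the positive control.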
# [3] = qHTS of pediatric cancer cell lines to identify multiple opportunities for drug repurposing: Primary screen for SK-N-MC cells (AID 1347093); for activity change, negative = cytotoxic: series mostly up to about 46 µM
# In short: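 Metabolically active cells were quantified by ATP-dependent luminescence (CellTiter-Glo, 15 min at room temperature) following 48 h treatment. Cells had been plated at 500-1,000 per well and settled for 5 h beforehand.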
# [4] = qHTS of pediatric cancer cell lines to identify multiple opportunities for drug repurposing: Primary screen for BT-37 cells (AID 1347094); for activity change, negative = cytotoxic: series mostly up to about 57 µM
# In short: (§1)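 Phenotypic viability qHTS, 48 h compound exposure, CellTiter-Glo luminescence read-out; multi-concentration dosing so that potency and efficacy derive directly from the primary screen's curves.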
# [5] = qHTS of pediatric cancer cell lines to identify multiple opportunities for drug repurposing: Primary screen for NB-EBc1 cells (AID 1347095)
# In short: as §1
# [6] = qHTS of pediatric cancer cell lines to identify multiple opportunities for drug repurposing: Primary screen for U-2 OS cells (AID 1347096); note: nearly all actives have a fitted effect of over 50% in size
# In short: (§2)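 Cells (500-1,000/well) in growth media were settled 5 h at 37 degrees C, then given compounds for 48 h. Viability was read as CellTiter-Glo luminescence. Primary runs used MIPE at 11 points (0.78 nM-46 µM) and NPC at 8 points (0.59 nM-46 µM); follow-ups used 11 points.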
# [7] = qHTS of pediatric cancer cell lines to identify multiple opportunities for drug repurposing: Primary screen for Saos-2 cells (AID 1347097); note: nearly all actives have a fitted effect of over 40% in size
# In short: as §1
# [8] = qHTS of pediatric cancer cell lines to identify multiple opportunities for drug repurposing: Primary screen for SK-N-SH cells (AID 1347098); note: nearly all actives have a fitted effect of over 65% in size;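 for activity change, negative = cytotoxic: DMSO served as neutral control and bortezomib at 2.3 µM as positive control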
# In short: (§3)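 Cells (500-1,000/well) rested 5 h, then received compounds for 48 h; metabolically active cells were measured by CellTiter-Glo luminescence. Final concentrations spanned up to 46 µM (MIPE, 11-point) or 0.59 nM-46 µM (NPC, 8-point) in primary screens, 11-point in follow-ups.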
# [9] = qHTS of pediatric cancer cell lines to identify multiple opportunities for drug repurposing: Primary screen for NB1643 cells (AID 1347099); note: nearly all actives have a fitted effect of over 50% in size
# In short: as §1
# [10] = qHTS of pediatric cancer cell lines to identify multiple opportunities for drug repurposing: Primary screen for LAN-5 cells (AID 1347100)
# In short: as §2
# [11] = qHTS of pediatric cancer cell lines to identify multiple opportunities for drug repurposing: Primary screen for BT-12 cells (AID 1347101); note: nearly all actives have a fitted effect of over 25% in size
# In short: as §3
# [12] = qHTS of pediatric cancer cell lines to identify multiple opportunities for drug repurposing: Primary screen for Rh18 cells (AID 1347102); note: nearly all actives have a fitted effect of over 65% in size
# In short: as §2
# [13] = qHTS of pediatric cancer cell lines to identify multiple opportunities for drug repurposing: Primary screen for OHS-50 cells (AID 1347103); note: nearly all actives have a fitted effect of over 40% in size
# In short: as §3
# [14] = qHTS of pediatric cancer cell lines to identify multiple opportunities for drug repurposing: Primary screen for control Hh wild type fibroblast cells (AID 1347106); note: nearly all actives have a fitted effect of over 55% in size;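 for activity change, negative = cytotoxic: series mostly up to about 46 µM; a drop in luminescence marks cytotoxicity and a rise apparent proliferation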
# In short: as §2
# [15] = qHTS of pediatric cancer cell lines to identify multiple opportunities for drug repurposing: Primary screen for Rh30 cells (AID 1347107); note: nearly all actives have a fitted effect of over 75% in size; for activity change, negative = cytotoxic: series mostly up to about 46 µM
# In short: as §2
# [16] = qHTS of pediatric cancer cell lines to identify multiple opportunities for drug repurposing: Primary screen for Rh41 cells (AID 1347108); note: nearly all actives have a fitted effect of over 70% in size;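 for activity change, negative = cytotoxic: series mostly up to about 46 µM; luminescence drop marks cytotoxic hits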
# In short: as §1
# [17] = qHTS of pediatric cancer cell lines to identify multiple opportunities for drug repurposing: Primary screen for RD cells (AID 1347104); note: nearly all actives have a fitted effect of over 55% in size
# In short: as §1
# [18] = qHTS of pediatric cancer cell lines to identify multiple opportunities for drug repurposing: Primary screen for MG 63 (6-TG R) cells (AID 1347105); note: nearly all actives have a fitted effect of over 50% in size
# In short: as §1
# [19] = qHTS of pediatric cancer cell lines to identify multiple opportunities for drug repurposing: Confirmatory screen for NB1643 cells (AID 1347109); note: nearly all actives have a fitted effect of over 45% in size
# In short: as §2
# [20] = qHTS of pediatric cancer cell lines to identify multiple opportunities for drug repurposing: Confirmatory screen for A673 cells (AID 1347110);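 note: cells exposed to compound for 48 h before the viability read; nearly all actives have a fitted effect of over 65% in size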
# In short: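 Cells plated at 500-1,000/well were treated five hours later with multi-point dilutions up to 46 µM final. After two days, CellTiter-Glo was added and luminescence read.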
# Potency is the fitted concentration of half-maximal effect.
compound,measurement,setting,value
Nc1ccn(C2CO[C@H](CO)O2)c(=O)n1 (some centres not stated),Potency,[1],inactive
same,Potency,[2],inactive
same,Potency,[3],inactive
same,Potency,[4],inactive
same,Potency,[5],inactive
same,Potency,[6],inactive
same,Potency,[7],inactive
same,Potency,[8],inactive
same,Potency,[9],inactive
same,Potency,[10],inactive
same,Potency,[11],inactive
same,Potency,[12],inactive
same,Potency,[13],inactive
same,Potency,[14],inactive
same,Potency,[15],inactive
same,Potency,[16],inactive
Nc1ccn(C[C@@H](CO)OCP(=O)(O)O)c(=O)n1,Potency,[1],inactive
same,Potency,[2],inactive
same,Potency,[3],inactive
same,Potency,[4],inactive
same,Potency,[5],inactive
same,Potency,[6],inactive
same,Potency,[7],inactive
same,Potency,[8],inactive
same,Potency,[9],inactive
same,Potency,[10],inactive
same,Potency,[11],inactive
same,Potency,[12],inactive
same,Potency,[13],inactive
same,Potency,[17],inactive
same,Potency,[18],inactive
same,Potency,[14],inactive
same,Potency,[16],inactive
Cn1cc(CNCC2CCN(c3ncc(C(=O)NO)cn3)CC2)c2ccccc21,Potency,[1],74.3 nM (active)
same,Potency,[2],74.3 nM (active)
same,Potency,[3],66.2 nM (active)
same,Potency,[4],109 nM (active)
same,Potency,[5],93.5 nM (active)
same,Potency,[6],469 nM (active)
same,Potency,[7],148 nM (active)
same,Potency,[8],121 nM (active)
same,Potency,[9],148 nM (active)
same,Potency,[10],52.6 nM (active)
same,Potency,[11],193 nM (active)
same,Potency,[12],37.2 nM (active)
same,Potency,[13],86.3 nM (active)
same,Potency,[18],187 nM (active)
same,Potency,[14],2640 nM (active)
same,Potency,[15],1180 nM (active)
same,Potency,[16],148 nM (active)
same,Potency,[19],165 nM (active)
same,Potency,[20],104 nM (active)
C[C@@H](Cc1cc2c(c(C(N)=O)c1)N(CCCO)CC2)NCCOc1ccccc1OCC(F)(F)F,Potency,[1],inactive
same,Potency,[2],inactive
same,Potency,[3],inactive
same,Potency,[4],inactive
same,Potency,[5],inactive
same,Potency,[6],inactive
same,Potency,[7],inactive
same,Potency,[8],inactive
same,Potency,[9],inactive
same,Potency,[10],inactive
same,Potency,[17],inactive
same,Potency,[18],inactive
same,Potency,[14],inactive
same,Potency,[15],inactive
same,Potency,[16],inactive
OCc1ccccc1O[C@@H]1O[C@H](CO)[C@H](O)[C@H](O)[C@H]1O,Potency,[1],inactive
same,Potency,[2],inactive
same,Potency,[3],inactive
same,Potency,[4],inactive
same,Potency,[5],inactive
same,Potency,[6],inactive
same,Potency,[7],inactive
same,Potency,[8],inactive
same,Potency,[10],inactive
same,Potency,[11],inactive
same,Potency,[12],inactive
same,Potency,[13],inactive
same,Potency,[17],inactive
same,Potency,[18],inactive
same,Potency,[14],inactive
same,Potency,[15],inactive
same,Potency,[16],inactive
COc1ccc(CCC(=O)c2c(O)cc(O[C@@H]3O[C@H](CO)[C@@H](O)[C@H](O)[C@@H]3O[C@@H]3O[C@@H](C)[C@H](O)[C@@H](O)[C@@H]3O)cc2O)cc1O,Potency,[1],inactive
same,Potency,[2],9350 nM (active)
same,Potency,[3],3320 nM (active)
same,Potency,[4],inactive
same,Potency,[5],inactive
same,Potency,[6],inactive
same,Potency,[7],inactive
same,Potency,[8],13600 nM (active)
same,Potency,[10],inactive
same,Potency,[11],inactive
same,Potency,[12],inactive
same,Potency,[13],inactive
same,Potency,[17],13200 nM (active)
same,Potency,[18],inactive
same,Potency,[14],3720 nM (active)
CN(C)c1ccc(C(=O)NCCCCCCC(=O)NO)cc1,Potency,[1],743 nM (active)
same,Potency,[2],1180 nM (active)
same,Potency,[3],332 nM (active)
same,Potency,[4],153 nM (active)
same,Potency,[5],469 nM (active)
same,Potency,[6],1180 nM (active)
same,Potency,[7],118 nM (active)
same,Potency,[8],2410 nM (active)
same,Potency,[9],296 nM (active)
same,Potency,[10],132 nM (active)
same,Potency,[11],1530 nM (active)
same,Potency,[12],93.5 nM (active)
same,Potency,[13],344 nM (active)
same,Potency,[14],3720 nM (active)
same,Potency,[15],2350 nM (active)
same,Potency,[20],1850 nM (active)
COC(=O)[C@@H]1CC2=CC(=O)CC[C@]2(C)[C@@]23O[C@@H]2C[C@@]2(C)[C@H](CC[C@@]24CCC(=O)O4)[C@@H]13,Potency,[1],inactive
same,Potency,[2],inactive
same,Potency,[3],inactive
same,Potency,[4],inactive
same,Potency,[5],inactive
same,Potency,[6],inactive
same,Potency,[7],inactive
same,Potency,[8],inactive
same,Potency,[9],inactive
same,Potency,[10],inactive
same,Potency,[11],inactive
same,Potency,[12],inactive
same,Potency,[13],inactive
same,Potency,[17],inactive
same,Potency,[18],inactive
same,Potency,[14],inactive
same,Potency,[15],inactive
same,Potency,[16],inactive
CCCCC(=O)O[C@]1(C(=O)CO)[C@@H](C)C[C@H]2[C@@H]3CCC4=CC(=O)C=C[C@]4(C)[C@@]3(F)[C@@H](O)C[C@@]21C,Potency,[1],inactive
same,Potency,[2],inactive
same,Potency,[3],inactive
same,Potency,[4],inactive
same,Potency,[5],inactive
same,Potency,[6],inactive
same,Potency,[8],inactive
same,Potency,[9],inactive
same,Potency,[10],inactive
same,Potency,[11],inactive
same,Potency,[13],inactive
same,Potency,[17],inactive
same,Potency,[18],inactive
same,Potency,[14],inactive
same,Potency,[15],inactive
same,Potency,[16],inactive
same,Potency,[19],inactive
same,Potency,[20],inactive
CCN1CCN(C(=O)N[C@H](C(=O)N[C@@H]2C(=O)N3C(C(=O)O)=C(CSc4nnnn4C)CS[C@@H]23)c2ccc(O)cc2)C(=O)C1=O,"activity change, negative = cytotoxic",[1],24.4% [at 9.22 µM]
same,"activity change, negative = cytotoxic",[2],6.36% [at 9.22 µM]
same,"activity change, negative = cytotoxic",[3],-14.8% [at 9.22 µM]
same,"activity change, negative = cytotoxic",[4],17.1% [at 11.5 µM]
same,"activity change, negative = cytotoxic",[5],14.5% [at 9.22 µM]
same,"activity change, negative = cytotoxic",[6],20.8% [at 9.22 µM]
same,"activity change, negative = cytotoxic",[7],18.2% [at 9.22 µM]
same,"activity change, negative = cytotoxic",[9],17.1% [at 9.22 µM]
same,"activity change, negative = cytotoxic",[10],-3.47% [at 9.22 µM]
same,"activity change, negative = cytotoxic",[12],10.3% [at 9.22 µM]
same,"activity change, negative = cytotoxic",[13],20.3% [at 11.5 µM]
same,"activity change, negative = cytotoxic",[17],6.64% [at 9.22 µM]
same,"activity change, negative = cytotoxic",[18],4.31% [at 9.22 µM]
same,"activity change, negative = cytotoxic",[14],-2.3% [at 9.22 µM]
same,"activity change, negative = cytotoxic",[15],26.1% [at 9.22 µM]
same,"activity change, negative = cytotoxic",[16],38.6% [at 9.22 µM]
